# hcDAF-12 act: activates DAF-12 receptor from parasite H. contortus; HEK293 hcDAF-12 lit1-tk-luc reporter, luminescence; 0% DMSO, 100% Δ7-dafachronic acid; activation, % at 6.8 µM; 370,000 compounds, 1.4% hits; AID 652067;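 active = activation above the mean of all tested compounds plus 3 SD, cut at about 5.5% in these data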;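 note: 100% = response to 3 µM Δ7-dafachronic acid high control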
# DAX1 inh-1: DAX1 (NR0B1) inhibition, primary screen; HEK293T StAR-luciferase reporter, SF-1/DAX-1 repression relief; inhibition, % at 6.8 µM; 370,000 compounds, 1.1% hits; AID 652010;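 active = inhibition above the mean over all tested compounds plus 3 SD, cut at about 3.6% in these data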;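 note: 0% = DAX-1 cells with DMSO and 100% = cells lacking DAX-1 with DMSO; higher inhibition means more luminescence from relief of DAX-1 repression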
# ssDAF12 agonist: activates DAF-12 receptor from parasite S. stercoralis. HEK293 ssDAF-12/GRIP1 lit1-tk-luc reporter, luminescence; % of 3 µM dafachronic acid response. activation, % at 6.8 µM. 370,000 compounds, 1% hits. AID 652126;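 active = activation above the mean over all tested compounds plus 3 SD, cut at about 0.9% in these data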;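 note: 0% = DMSO-only wells and 100% = 3 µM delta7-dafachronic acid wells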
# DAX1 inh-2: inhibits human nuclear receptor DAX1 | AID 504766 | inhibition, % at 6.75 µM | HEK293 Gal4-DAX1 luciferase reporter, luminescence | P51843 | 340,000 compounds, 0.99% hits;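 active = inhibition above the mean over all tested compounds plus 3 SD, cut at about 4.2% in these data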;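 note: 0% = DAX1-transfected cells with DMSO and 100% = empty-vector control cells with DMSO; inhibition shows as a rise in luminescence from relieved DAX1 repression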
# Target sequence (P51843 207-470 limits assumed): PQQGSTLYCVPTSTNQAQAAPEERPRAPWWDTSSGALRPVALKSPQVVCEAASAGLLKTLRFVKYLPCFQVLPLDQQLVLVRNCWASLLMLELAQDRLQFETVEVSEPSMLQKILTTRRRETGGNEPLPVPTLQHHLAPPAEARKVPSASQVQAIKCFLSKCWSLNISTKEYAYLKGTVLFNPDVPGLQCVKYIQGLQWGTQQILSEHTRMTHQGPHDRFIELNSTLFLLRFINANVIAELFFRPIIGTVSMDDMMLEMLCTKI
# hgDAF-12 ag: activates the H. glycines DAF-12 receptor ligand-binding domain. HEK293 GAL4-hgDAF12 UAS-luciferase reporter, agonist luminescence; normalized to butyrate control. activation, % at 6.8 µM. 370,000 compounds, 1.8% hits;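 active = activation above a cutoff set at the mean of all screened compounds plus 3 SD, cut at about 10% in these data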;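 note: 0% = DMSO wells and 100% = sodium butyrate wells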
# DAX1 conf: confirmation of human DAX1 (NR0B1) inhibitors; shares compounds with DAX1 inh-1; HEK293T StAR-promoter luciferase reporter, SF-1/DAX-1 repression; inhibition, % at 6.8 µM; 2,400 compounds, 87% hits;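 active = inhibition above the average of every tested compound plus 3 SD, cut at about 3.8% in these data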;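 note: 0% = DAX-1 cells with DMSO and 100% = no DAX-1 control cells with DMSO; active compounds raise luminescence by relieving repression of the StAR reporter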
# SF1 mutant ctr: nonselective inhibitor or artifact in SF-1 mutant DAX1 counter-screen. inhibition, % at 6.8 µM. shares compounds with DAX1 inh-1. 2,400 compounds, 78% hits. AID 652136. HEK293 StAR-luciferase, SF-1 AF2 mutant, luminescence;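 active = inhibition above the mean of all tested compounds plus 3 SD, cut at about 3% in these data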;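 note: 0% = DAX-1 transfected cells with DMSO and 100% = cells without DAX-1 with DMSO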
# LXR ag: activates human LXR-beta, counter-screen for hcDAF-12 agonists; 3,400 tested, under 10 active; AID 743027; HEK293 Gal4-LXR tk-luc reporter, luminescence, 24 h; normalized: DMSO 0%, positive control 100%; activation, % at 6.8 µM; shares compounds with hcDAF-12 act;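 active = mean percent activation of the reporter above a cutoff set as the average over tested compounds plus their standard deviation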
# Target sequence (P55055 whole entry, looked up, the tested form may be a part): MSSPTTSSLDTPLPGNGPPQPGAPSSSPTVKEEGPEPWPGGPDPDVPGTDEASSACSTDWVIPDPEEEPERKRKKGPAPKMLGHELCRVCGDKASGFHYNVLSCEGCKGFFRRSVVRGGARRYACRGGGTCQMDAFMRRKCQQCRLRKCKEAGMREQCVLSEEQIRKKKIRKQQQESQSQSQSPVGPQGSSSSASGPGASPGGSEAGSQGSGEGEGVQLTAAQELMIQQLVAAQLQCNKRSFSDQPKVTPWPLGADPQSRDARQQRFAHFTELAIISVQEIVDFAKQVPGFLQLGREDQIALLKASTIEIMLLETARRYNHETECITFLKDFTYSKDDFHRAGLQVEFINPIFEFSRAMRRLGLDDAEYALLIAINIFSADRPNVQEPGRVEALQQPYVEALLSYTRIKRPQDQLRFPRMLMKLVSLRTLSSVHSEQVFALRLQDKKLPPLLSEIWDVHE
# hcDAF12 ag: confirmation of H. contortus DAF-12 agonists; shares compounds with hcDAF-12 act; HEK293 hcDAF-12 lit1-tk-luc reporter, luminescence; % of Δ7-dafachronic acid response; activation, % at 6.8 µM; 3,400 compounds, 61% hits; AID 743032;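 active = mean activation across triplicate tests above the threshold derived from the earlier primary screen, cut at about 5.5% in these data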;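 note: 0% = DMSO only wells and 100% = 3 µM Δ7-dafachronic acid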
# hgDAF12 ag: hgDAF-12 agonism, confirmation assay; activation, % at 6.8 µM; HEK293 GAL4-hgDAF12 luciferase reporter, agonist mode; percent of butyrate response; shares compounds with hgDAF-12 ag; 3,300 compounds, 80% hits;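 active = mean activation over triplicate wells above the hit cutoff derived from the earlier primary screen, cut at about 11% in these data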;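 note: 0% = DMSO low control and 100% = 2 mM sodium butyrate high control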
# LXR ag 2: LXR-beta agonism as DAF-12 counter-screen; shares compounds with hgDAF-12 ag; HEK293 Gal4-LXR luciferase reporter, 24 h; activation, % at 6.8 µM; 3,300 tested, under 10 active; AID 743051;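 active = mean activation of the triplicate above a set limit carried over from the primary screen, none filed active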
# * hit, by the source's call; . = no result given. Most compounds without a hit are left out; they make up all but 4.1% or so of the library.
SMILES,hcDAF-12 act,DAX1 inh-1,ssDAF12 agonist,DAX1 inh-2,hgDAF-12 ag,DAX1 conf,SF1 mutant ctr,hgDAF12 ag,LXR ag 2,others
O=C(N=c1nc2ccccn2s1)c1ccccc1,11*,5.2*,1.1*,3,22*,11*,3,8,1,LXR ag=2;hcDAF12 ag=13*
Nc1ccn([C@@H]2O[C@H](C(=O)N[C@H](Cc3ccccc3)C(=O)NCc3cccc4c3OCO4)[C@@H](O)[C@H]2O)c(=O)n1,2,0,-1,.,2,.,.,.,.,
Nc1cccc(-c2cn3cc(C(F)(F)F)cc(Cl)c3n2)c1,12*,5.3*,2.1*,1,14*,13*,7.6*,18*,1,LXR ag=1;hcDAF12 ag=9.1*
O=C(C(O)c1ccccc1)N1CCN(S(=O)(=O)c2ccc(OC(F)(F)F)cc2)CC1 (stereo unspecified),-2,0,0,.,-1,.,.,.,.,
CN1CCN(c2ccc(NC(=O)CSc3nnnn3-c3ccccc3Cl)cc2)CC1,4,-4,-2,0,3,.,.,.,.,
CC(=O)c1c(C)[nH]c(C(=O)OCC(=O)Nc2ccc(Cl)c(S(=O)(=O)N(C)C)c2)c1C,-5,-2,-3,-3,-13,.,.,.,.,
CCNC(=S)NNC(=O)c1cc(-c2ccc(OC)cc2)nc2ccccc12,5,5.5*,1,-3,18*,15*,8.8*,18*,1,
CN(c1ccc(O)cc1)c1nc(-c2cccs2)cs1,5,7.7*,1,1,19*,8.7*,3.6*,14*,1,
CCOC(=O)C(=O)N(C)c1c(CC)nc2c(OCc3ccccc3OC)cccn12,0,-1,-2,.,-2,.,.,.,.,
c1ccc2sc(N3CCCCC3)nc2c1,2,7.8*,0,3,13*,9.7*,6.5*,15*,1,
Cc1cc(=O)oc2cc(OCc3c(F)cccc3Cl)ccc12,-1,2,-1,.,4,.,.,.,.,
COc1ccc(/C=C(\C#N)C(=O)OCC(=O)NC(C)c2ccccc2)cc1 (stereo unspecified),-1,0,-1,-2,-1,.,.,.,.,
Cc1nc(C)c(-c2csc(Nc3ccc(O)cc3C)n2)s1,-3,-1,-1,0,-3,.,.,.,.,
COc1ccc(N2C(=O)c3ccccc3NC2(C)C)cc1,3,7.6*,-1,0,28*,3,1,9,0,
COC(=O)c1ccc(N2CCN(C)CC2)c(NC(=O)c2sc3ccccc3c2Cl)c1,1,0,-1,0,2,.,.,.,.,
C=CCN=C1NC(c2cccc(C(F)(F)F)c2)C(C(=O)OC)=C(C)N1Cc1ccccc1C(F)(F)F (stereo unspecified),0,1,-1,.,1,.,.,.,.,
O=C(Nc1ccccc1)Nc1ccc2c(c1)CCC2,5,10*,1,2,16*,7.5*,5.0*,15*,1,
CC(C)Cc1ccc(/C=C/C(=O)N2CCOCC2)cc1,4,6.0*,1.4*,3,16*,9.5*,5.2*,12*,1,
Cc1cc(C)c(C#N)c(SCc2nnc(-c3ccccc3[N+](=O)[O-])o2)n1,4,5.1*,1,0,16*,18*,4.6*,11*,1,
O=C(NCCS(=O)(=O)NCCc1ccccc1)c1ccc2c(c1)OCO2,5.6*,10*,1.1*,4.3*,15*,7.9*,3.1*,14*,1,
COC(=O)c1ccc2nc(-c3ccc(Cl)cc3)c(CC3CCCCC3)n2c1,3,1,1,.,4,.,.,.,.,
CC(C)N1C(=O)c2ccccc2NC(=O)C1C(=O)NCc1ccccc1 (stereo unspecified),-1,2,-1,.,0,.,.,.,.,
Cc1cccc(CCNC(=O)Cn2ncc3c2-c2cc(C)ccc2OC3)c1,-3,-2,-2,.,-3,.,.,.,.,
COc1ccc(CN2C(=O)N3Cc4ccc(C)cc4C3CS2(=O)=O)cc1 (stereo unspecified),0,-1,-1,.,1,.,.,.,.,
COC(=O)C1=CN(c2ccccc2OC)C(N)=C(C#N)C1c1cccc([N+](=O)[O-])c1 (stereo unspecified),0,-4,-1,.,1,.,.,.,.,
SMILES,hcDAF-12 act,DAX1 inh-1,ssDAF12 agonist,DAX1 inh-2,hgDAF-12 ag,DAX1 conf,SF1 mutant ctr,hgDAF12 ag,LXR ag 2,others
CC(=O)c1ccc(OC2(C)CCN(Cc3ccc4ccccc4c3)C2)cc1 (stereo unspecified),-1,0,-1,.,2,.,.,.,.,
COc1ccc(CN(C2CCCC2)S(=O)(=O)c2cc(Br)ccc2Br)c(OC)c1,-2,-1,-1,.,-1,.,.,.,.,
COc1cc(SC)ccc1C(=O)Nc1nccs1,12*,4.7*,1.3*,-1,17*,15*,5.6*,17*,1,LXR ag=2;hcDAF12 ag=14*
Cc1ccc(NC(=S)NC(=O)Cc2ccccc2)c(O)c1,0,0,-1,0,1,.,.,.,.,
O=C(Nc1nc2ccccc2[nH]1)c1cccs1,4,6.6*,0,1,14*,4.6*,4.6*,13*,1,
CCCc1[nH]n(-c2ccc([N+](=O)[O-])cc2)c(=O)c1C=NCCCn1ccnc1,-1,-1,-1,0,2,.,.,.,.,
CC(=O)N1C[C@@H](CO)[C@@H](N(C)C(=O)/C=C/c2ccccc2)C[C@H]1c1ccccc1,-1,-1,-1,.,2,.,.,.,.,
Clc1ccc(-n2ncc3c(NCC4CCCO4)ncnc32)cc1 (stereo unspecified),3,7.1*,0,2,14*,4.6*,0,17*,1,
CN(CCC#N)c1ccc(/C=C(\C#N)c2ccccn2)cc1,17*,5.7*,2.1*,-3,23*,12*,3,15*,1,LXR ag=1;hcDAF12 ag=5
COC(=O)[C@]12C[C@H](CC(=O)N3CCSCC3)C(=O)N(Cc3cccc4ccccc34)C1=C[C@H](C(C)(C)C)O[C@@H]2C,-2,-1,0,.,3,.,.,.,.,
O=C(Nc1ccc2c(c1)Cc1ccccc1-2)c1ccco1,6.3*,5.6*,0,3,17*,17*,10*,21*,1,
CCOC(=O)c1sc2nc(NC(=O)C3CC3)sc2c1C,2,0,-1,1,1,.,.,.,.,
O=C(/C=C/c1ccco1)N1CCc2ccccc21,16*,10*,1.5*,0,16*,13*,6.4*,21*,1,LXR ag=2;hcDAF12 ag=11*

# Screens from PubChem BioAssay.
